Source: PubChem BioAssay (EPA / NIEHS)
“And” between values parts separate entries of the source, which are not always exact repeats. Equal entries are not always repeated. Results filed as inconclusive are left out. The source made the active and inactive calls. The calls were made as follows: active = hit-call score of the fitted dose curve at least 0.9, where 1 is the maximum; inconclusive = response in the unintended direction; inactive = score below 0.9.

Legend:
[1] = molecular target: human Peripheral-type Benzodiazepine Receptor (PBR), TSPO (gene 706) (UniProt P30536); assay: NVS_MP_hPBR: NovaScreen (NVS) Membrane Protein Assay for human Peripheral-type Benzodiazepine Receptor (PBR) (AID 2283331);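 also: hits reduce radioligand binding relative to DMSO baseline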
human Peripheral-type Benzodiazepine Receptor (PBR), TSPO (gene 706), sequence (P30536 whole entry, looked up): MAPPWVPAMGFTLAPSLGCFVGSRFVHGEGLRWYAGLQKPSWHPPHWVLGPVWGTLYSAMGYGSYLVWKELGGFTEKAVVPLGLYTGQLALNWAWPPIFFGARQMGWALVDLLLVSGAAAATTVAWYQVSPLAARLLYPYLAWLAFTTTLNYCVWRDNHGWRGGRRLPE
How it was run: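 Using human colon-derived membranes, this one-endpoint binding test reads radioligand loss by scintillation after 1 h. Screening started at 25 uM in duplicate, with positive and negative controls on every plate, and actives moved to dose series.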

[2] = molecular target: rat Peripheral-type Benzodiazepine Receptor (PBR), Tspo (gene 24230) (UniProt P16257); assay: NVS_MP_rPBR: NovaScreen (NVS) Membrane Protein Assay for rat Peripheral-type Benzodiazepine Receptor (PBR) (AID 2283335)
rat Peripheral-type Benzodiazepine Receptor (PBR), Tspo (gene 24230), sequence (P16257 whole entry, looked up): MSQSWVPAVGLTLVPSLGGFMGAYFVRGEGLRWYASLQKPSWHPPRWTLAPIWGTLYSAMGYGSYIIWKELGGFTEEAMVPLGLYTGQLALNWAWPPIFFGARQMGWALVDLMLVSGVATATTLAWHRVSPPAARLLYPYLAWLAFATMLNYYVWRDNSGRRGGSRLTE
How it was run: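 Single-concentration duplicate screening at 25 uM preceded concentration-series retesting of actives. Binding of a specific radioligand to rat kidney membrane PBR was read by filtration radiodetection after 1 h, with plate-wise positive and negative controls.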

[3] = NVS_IC_rCaBTZCHL: NovaScreen (NVS) Ion Channel Assay for Calcium Channel, Type L, Benzothiazepine Site (CaBTZCHL) (AID 2283337)
How it was run: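 Rat cortical membrane preparation, cell-free. Radioligand displaced by test chemical; 1.5 h incubation; filtration, scintillation count. DMSO = negative control/baseline. Primary: duplicate, 25 uM; secondary: concentration series.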

[4] = molecular target: Estrogen receptor beta (Homo sapiens) (UniProt Q92731); assay: OT_ER_ERbERb_0480: Odyssey Thera (OT) 8-hour HEK293T Protein-Complementation Assay for Estrogen Receptor-beta/-beta Homodimer (AID 2283357);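 also: active means signal gain over DMSO baseline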
Estrogen receptor beta (Homo sapiens), sequence (Q92731 whole entry, looked up, the tested form may be a part): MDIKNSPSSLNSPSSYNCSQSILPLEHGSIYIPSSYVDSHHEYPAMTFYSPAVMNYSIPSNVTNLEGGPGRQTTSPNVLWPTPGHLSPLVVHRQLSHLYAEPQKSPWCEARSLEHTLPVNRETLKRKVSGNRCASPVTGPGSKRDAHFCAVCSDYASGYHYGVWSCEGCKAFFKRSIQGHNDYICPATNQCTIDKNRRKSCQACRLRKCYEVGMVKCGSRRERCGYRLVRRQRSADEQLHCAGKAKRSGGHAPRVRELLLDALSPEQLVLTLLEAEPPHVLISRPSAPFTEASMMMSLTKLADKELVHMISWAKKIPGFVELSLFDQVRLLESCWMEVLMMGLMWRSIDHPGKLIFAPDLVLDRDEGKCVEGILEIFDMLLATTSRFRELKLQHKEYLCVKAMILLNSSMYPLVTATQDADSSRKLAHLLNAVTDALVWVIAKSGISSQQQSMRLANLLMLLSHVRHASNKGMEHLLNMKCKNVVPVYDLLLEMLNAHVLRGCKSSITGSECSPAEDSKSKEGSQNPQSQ
How it was run: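 Fluorescence gain from complemented reporter fragments on ER-beta LBD homodimer in HEK293T was quantified against DMSO controls after 8 h treatment, fixation in 4% formaldehyde and Draq5 staining.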

[5] = molecular target: chimpanzee Androgen Receptor (AR), AR (gene 747460) (UniProt O97775); assay: NVS_NR_cAR: NovaScreen (NVS) Nuclear Receptor Binding Assay for chimpanzee Androgen Receptor (AR) (AID 2283346);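 also: radioligand displacement from AR measured by scintillation counting in a cell-free assay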
chimpanzee Androgen Receptor (AR), AR (gene 747460), sequence (O97775 whole entry, looked up): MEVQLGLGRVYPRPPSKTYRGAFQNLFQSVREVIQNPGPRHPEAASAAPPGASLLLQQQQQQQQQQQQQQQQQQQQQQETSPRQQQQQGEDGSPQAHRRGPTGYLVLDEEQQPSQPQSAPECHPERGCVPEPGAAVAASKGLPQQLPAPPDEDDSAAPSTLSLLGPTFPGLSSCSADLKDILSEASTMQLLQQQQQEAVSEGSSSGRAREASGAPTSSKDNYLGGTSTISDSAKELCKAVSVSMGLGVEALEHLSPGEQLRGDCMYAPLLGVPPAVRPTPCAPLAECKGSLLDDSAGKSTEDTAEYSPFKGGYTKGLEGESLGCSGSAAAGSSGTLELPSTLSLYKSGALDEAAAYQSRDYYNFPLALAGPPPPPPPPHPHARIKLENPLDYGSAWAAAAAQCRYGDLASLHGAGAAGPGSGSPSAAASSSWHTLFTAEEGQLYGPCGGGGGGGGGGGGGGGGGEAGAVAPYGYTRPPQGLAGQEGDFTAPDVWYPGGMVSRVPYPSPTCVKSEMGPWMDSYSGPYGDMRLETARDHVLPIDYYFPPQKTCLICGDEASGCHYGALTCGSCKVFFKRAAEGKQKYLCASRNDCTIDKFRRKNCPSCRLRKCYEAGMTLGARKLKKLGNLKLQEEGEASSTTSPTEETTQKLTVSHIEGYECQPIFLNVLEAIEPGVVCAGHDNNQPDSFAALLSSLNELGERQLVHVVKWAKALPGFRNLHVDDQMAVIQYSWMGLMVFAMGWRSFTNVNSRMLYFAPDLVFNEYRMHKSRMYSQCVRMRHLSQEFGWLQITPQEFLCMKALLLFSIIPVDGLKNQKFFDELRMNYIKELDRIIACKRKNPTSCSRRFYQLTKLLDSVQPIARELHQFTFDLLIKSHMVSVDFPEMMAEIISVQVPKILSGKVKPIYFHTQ
How it was run: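 Cell-free radioligand displacement using receptor protein extracted from Sf9/Sf21 cells; bound radioligand measured by scintillation counting 72 hours after chemical dosing. Loss of signal versus DMSO baseline indicates binding; primary screen single-concentration in duplicate at 25 uM, actives followed in concentration series.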

[6] = molecular target: Sodium channel protein type 1 subunit alpha (Rattus norvegicus) (UniProt P04774); assay: NVS_IC_rNaCh_site2: NovaScreen (NVS) Ion Channel Assay for rat Sodium Channel, Site 2 (NaCh) (AID 2283322);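 also: hit means loss of radioligand binding signal relative to DMSO so AC50 marks displacement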
How it was run: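 Initial duplicate single-point testing at 25 uM, followed by concentration-response runs for actives. Binding of radioligand to rat forebrain membranes quantified after 1 h via filter-based radiodetection.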

[7] = molecular target: PGR (gene 5241) (UniProt P06401); assay: NVS_NR_hPR: NovaScreen (NVS) Nuclear Receptor Binding Assay for human Progestron Receptor (PR) (AID 2283360)
PGR (gene 5241), sequence (P06401 whole entry, looked up): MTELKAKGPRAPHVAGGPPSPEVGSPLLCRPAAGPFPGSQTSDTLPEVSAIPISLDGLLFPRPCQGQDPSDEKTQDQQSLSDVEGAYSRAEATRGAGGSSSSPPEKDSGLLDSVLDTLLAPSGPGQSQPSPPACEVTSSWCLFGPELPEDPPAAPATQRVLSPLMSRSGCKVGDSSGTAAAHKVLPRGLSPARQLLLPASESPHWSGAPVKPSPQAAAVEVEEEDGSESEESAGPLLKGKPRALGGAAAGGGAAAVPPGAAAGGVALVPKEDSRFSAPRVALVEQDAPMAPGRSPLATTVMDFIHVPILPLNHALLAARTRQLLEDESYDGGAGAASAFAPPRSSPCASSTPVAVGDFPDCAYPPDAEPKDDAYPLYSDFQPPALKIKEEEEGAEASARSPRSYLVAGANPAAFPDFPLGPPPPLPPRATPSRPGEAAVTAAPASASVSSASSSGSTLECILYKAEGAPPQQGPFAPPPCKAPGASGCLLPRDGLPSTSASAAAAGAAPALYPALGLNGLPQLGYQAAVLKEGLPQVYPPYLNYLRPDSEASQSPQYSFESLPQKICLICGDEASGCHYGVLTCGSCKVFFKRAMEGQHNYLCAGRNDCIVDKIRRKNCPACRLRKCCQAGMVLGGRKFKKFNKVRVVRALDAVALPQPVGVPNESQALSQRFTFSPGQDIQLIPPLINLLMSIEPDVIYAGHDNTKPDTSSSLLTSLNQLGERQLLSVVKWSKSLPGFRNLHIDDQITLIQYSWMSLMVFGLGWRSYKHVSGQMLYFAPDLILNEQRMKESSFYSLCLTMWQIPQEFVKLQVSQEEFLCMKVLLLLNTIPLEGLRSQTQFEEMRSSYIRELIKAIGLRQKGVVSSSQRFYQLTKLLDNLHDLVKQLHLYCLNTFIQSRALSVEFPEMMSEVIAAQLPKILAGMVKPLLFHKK
How it was run: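 T47D lysate; tritiated or iodinated radioligand; scintillation count at 18 h. DMSO = negative control/baseline. Primary: 25 uM, duplicate. Secondary: concentration series for actives.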

[8] = molecular target: bovine Estrogen Receptor (ER), ESR1 (gene 407238) (UniProt P49884); assay: NVS_NR_bER: NovaScreen (NVS) Nuclear Receptor Binding Assay for bovine Estrogen Receptor (ER) (AID 2283345);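 also: actives lower the bound radioligand count which means they displace the ER ligand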
bovine Estrogen Receptor (ER), ESR1 (gene 407238), sequence (P49884 whole entry, looked up): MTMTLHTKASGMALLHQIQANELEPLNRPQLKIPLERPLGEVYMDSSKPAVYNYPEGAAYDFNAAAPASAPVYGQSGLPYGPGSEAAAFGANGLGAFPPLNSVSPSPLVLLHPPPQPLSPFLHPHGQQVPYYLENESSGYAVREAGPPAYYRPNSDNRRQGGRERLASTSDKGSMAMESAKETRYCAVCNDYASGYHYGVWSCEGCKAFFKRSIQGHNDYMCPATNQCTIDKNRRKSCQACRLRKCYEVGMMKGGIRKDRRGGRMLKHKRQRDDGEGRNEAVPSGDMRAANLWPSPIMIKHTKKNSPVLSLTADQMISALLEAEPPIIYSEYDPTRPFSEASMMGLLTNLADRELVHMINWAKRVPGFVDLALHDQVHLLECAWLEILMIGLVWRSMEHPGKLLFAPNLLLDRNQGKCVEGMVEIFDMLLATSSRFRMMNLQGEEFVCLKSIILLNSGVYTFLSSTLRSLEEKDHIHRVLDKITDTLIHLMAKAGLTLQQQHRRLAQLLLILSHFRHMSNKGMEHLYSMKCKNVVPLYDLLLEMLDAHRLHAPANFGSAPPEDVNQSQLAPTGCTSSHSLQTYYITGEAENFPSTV
How it was run: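 Scintillation counting of displaced radioligand gave the readout; bovine uterine membrane extract supplied the receptor. Measured 18 h post-dose, normalized to DMSO baseline. Single 25 uM duplicate screen preceded concentration-response follow-up.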

[9] = molecular target: Estrogen receptor (Homo sapiens) (UniProt P03372); assay: NVS_NR_hER: NovaScreen (NVS) Nuclear Receptor Binding Assay for human Estrogen Receptor (ER) (AID 2283348)
Estrogen receptor (Homo sapiens), sequence (P03372 whole entry, looked up, the tested form may be a part): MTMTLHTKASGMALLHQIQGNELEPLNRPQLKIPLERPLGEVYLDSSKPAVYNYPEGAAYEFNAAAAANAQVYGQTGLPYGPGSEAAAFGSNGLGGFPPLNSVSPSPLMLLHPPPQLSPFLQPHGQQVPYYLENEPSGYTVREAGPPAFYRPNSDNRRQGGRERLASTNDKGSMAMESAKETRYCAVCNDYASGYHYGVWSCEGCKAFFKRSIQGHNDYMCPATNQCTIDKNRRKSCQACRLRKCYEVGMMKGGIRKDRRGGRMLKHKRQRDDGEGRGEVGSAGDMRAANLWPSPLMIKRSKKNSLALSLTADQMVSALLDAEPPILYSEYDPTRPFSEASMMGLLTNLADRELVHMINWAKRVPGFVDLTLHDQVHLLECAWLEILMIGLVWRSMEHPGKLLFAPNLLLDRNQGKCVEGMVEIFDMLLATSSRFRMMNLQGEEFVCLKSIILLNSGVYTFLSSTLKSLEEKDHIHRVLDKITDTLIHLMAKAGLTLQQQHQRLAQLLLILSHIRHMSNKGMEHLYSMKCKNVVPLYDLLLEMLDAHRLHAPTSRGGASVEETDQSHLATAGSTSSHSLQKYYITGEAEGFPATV
How it was run: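 Radiodetection of ligand displacement in a lysate-based, cell-free format using MCF7 extracts, read at 18 hours. Duplicate 25 uM primary testing, then concentration series for actives.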

[10] = molecular target: Estrogen receptor (Homo sapiens) (UniProt P03372); assay: OT_ER_ERaERa_1440: Odyssey Thera (OT) 24-hour HEK293T Protein-Complementation Assay for Estrogen Receptor-alpha/-alpha Homodimer (AID 2283349);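 also: hits raise fluorescence above DMSO for agonists and antagonists alike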
How it was run: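 Stably transfected HEK293T; ERα LBD homodimer PCA. 24 h dosing, fluorescence intensity read, gain-of-signal vs DMSO.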

[11] = molecular target: Estrogen receptor (Homo sapiens) (UniProt P03372); assay: OT_ER_ERaERa_0480: Odyssey Thera (OT) 8-hour HEK293T Protein-Complementation Assay for Estrogen Receptor-alpha/-alpha Homodimer (AID 2283351);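 also: rise in fluorescence from reassembled reporter fragments on ERα LBD homodimer in nucleus or whole cell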
How it was run: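 Read-out: fluorescence intensity rise relative to DMSO, nuclear for agonists, nuclear plus cytoplasmic for antagonists. Construct is the ERα LBD (aa 310-547) homodimer fragment-complementation pair, stably expressed in HEK293T; exposure 8 h.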

[12] = molecular target: T1, Estrogen receptor (Homo sapiens) + Estrogen receptor beta (Homo sapiens) (UniProt P03372+Q92731); assay: OT_ER_ERaERb_0480: Odyssey Thera (OT) 8-hour HEK293T Protein-Complementation Assay for Estrogen Receptor-alpha/-beta Heterodimer (AID 2283352)
How it was run: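 HEK293T protein-fragment complementation assay of ER-alpha/ER-beta LBD heterodimerisation, read 8 h after dosing. Mean nuclear/cytoplasmic fluorescence intensity measured by laser scanning cytometry; gain of signal fitted relative to DMSO.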

[13] = molecular target: T1, Estrogen receptor (Homo sapiens) + Estrogen receptor beta (Homo sapiens); assay: OT_ER_ERaERb_1440: Odyssey Thera (OT) 24-hour HEK293T Protein-Complementation Assay for Estrogen Receptor-alpha/-beta Homodimer (AID 2283356);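 also: heteromer of ER alpha and ER beta binding domains; hits raise reporter fluorescence and both agonists and antagonists give an increase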
How it was run: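 HEK293T stably expressing a PCA of ER alpha LBD (aa 310-547) and ER beta LBD (aa 263-489). After 24 h compound exposure, mean fluorescence intensity in nucleus (agonists) or nucleus and cytoplasm (antagonists) measured by laser scanning cytometry versus vehicle.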

[14] = molecular target: Retinoic acid receptor alpha (Homo sapiens) (UniProt P10276); assay: NVS_NR_hRAR_Antagonist: NovaScreen (NVS) Nuclear Receptor Binding Assay for human Retinoic Acid Alpha Receptor Antagonism (RAR) (AID 2283358)
Retinoic acid receptor alpha (Homo sapiens), sequence (P10276 whole entry, looked up): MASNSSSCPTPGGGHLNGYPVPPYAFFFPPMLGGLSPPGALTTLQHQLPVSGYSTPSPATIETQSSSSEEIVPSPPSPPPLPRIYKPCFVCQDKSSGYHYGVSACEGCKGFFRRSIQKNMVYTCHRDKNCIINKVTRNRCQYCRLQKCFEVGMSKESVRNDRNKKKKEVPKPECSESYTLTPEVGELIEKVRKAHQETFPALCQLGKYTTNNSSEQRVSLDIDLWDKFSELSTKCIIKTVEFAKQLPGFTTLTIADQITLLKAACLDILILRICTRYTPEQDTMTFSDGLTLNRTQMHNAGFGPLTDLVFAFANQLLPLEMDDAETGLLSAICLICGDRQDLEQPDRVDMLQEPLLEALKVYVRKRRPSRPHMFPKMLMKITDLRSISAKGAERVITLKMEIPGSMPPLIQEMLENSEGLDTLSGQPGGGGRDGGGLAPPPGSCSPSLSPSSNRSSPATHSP
How it was run: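 Chemicals were first tested in duplicate at 25 uM, then actives in concentration series, in a cell-free TR-FRET antagonist binding format. Measurements were taken 2 hours after dosing and loss of signal was evaluated against DMSO controls.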

[15] = molecular target: human Peroxisome Proliferator-activated Receptor alpha (PPARa), PPARA (gene 5465) (UniProt Q07869); assay: NVS_NR_hPPARa: NovaScreen (NVS) Nuclear Receptor Binding Assay for human Peroxisome Proliferator-activated Receptor alpha (PPARa) (AID 2283359);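 also: activity means loss of TR-FRET signal versus DMSO baseline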
human Peroxisome Proliferator-activated Receptor alpha (PPARa), PPARA (gene 5465), sequence (Q07869 whole entry, looked up): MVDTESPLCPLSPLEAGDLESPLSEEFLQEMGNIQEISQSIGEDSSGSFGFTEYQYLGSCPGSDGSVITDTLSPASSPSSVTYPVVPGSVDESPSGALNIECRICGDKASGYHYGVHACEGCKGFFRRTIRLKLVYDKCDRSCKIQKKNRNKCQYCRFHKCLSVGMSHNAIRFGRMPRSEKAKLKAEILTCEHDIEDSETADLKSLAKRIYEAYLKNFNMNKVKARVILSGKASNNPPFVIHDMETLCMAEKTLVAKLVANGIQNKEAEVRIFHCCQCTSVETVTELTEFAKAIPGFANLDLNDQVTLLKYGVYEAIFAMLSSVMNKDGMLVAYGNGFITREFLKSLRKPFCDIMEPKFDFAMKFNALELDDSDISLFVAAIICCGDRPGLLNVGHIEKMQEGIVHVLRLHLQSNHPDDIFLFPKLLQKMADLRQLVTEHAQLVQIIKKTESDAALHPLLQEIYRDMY
How it was run: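 One-hour incubation, cell-free extracted protein, TR-FRET binding readout; signal loss vs DMSO scored. Screen: 25 uM duplicates, confirmatory dose series for actives.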

[16] = molecular target: Androgen Receptor/SRC-1 Co-activator, AR (gene 367) (UniProt P10275); assay: OT_AR_ARSRC1_0960: Odyssey Thera (OT) 16-hour HEK293T Protein-Complementation Assay for Androgen Receptor/SRC-1 Co-activator (AID 2283353);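 also: actives raise the signal above DMSO so potency reflects increased AR and SRC-1 complex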
How it was run: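 Readout: 488 nm nuclear-to-cytoplasmic fluorescence ratio from imaging of at least 400 cells per image, 16 h post-dose. Reporter is Venus YFP complementation between AR and SRC-1 fusions, stably expressed in HEK293T; activity scored upward relative to DMSO.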

[17] = molecular target: Androgen Receptor/SRC-1 Co-activator, AR (gene 367) (UniProt P10275); assay: OT_AR_ARSRC1_0480: Odyssey Thera (OT) 8-hour HEK293T Protein-Complementation Assay for Androgen Receptor/SRC-1 Co-activator (AID 2283354);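 also: hits raise the complementation signal above DMSO so AC50 marks enhancers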
How it was run: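 After 8 h dosing, stably expressing HEK293T cells with split-Venus AR/SRC-1 fusions were imaged (488, 635nm). The 488nm N/C ratio per image gave the endpoint, analysed in the positive direction against DMSO.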

[18] = molecular target: Retinoic acid receptor alpha (Homo sapiens) (UniProt P10276); assay: NVS_NR_hRARa_Agonist: NovaScreen (NVS) Nuclear Receptor Binding Assay for human Retinoic Acid Alpha Receptor Agonism (RAR) (AID 2283361)
How it was run: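 Compounds screened at 25 uM, duplicate, then in concentration series if active. Detection: TR-FRET gain of signal versus DMSO after 2 h with cell-free extracted RARα.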

In the case of `c1ccc(Oc2ccccc2)cc1`, the outcome [1] is reported as “inactive”, the outcome [2] is reported as “inactive” and the outcome [3] is reported as “inactive”. The outcome [4] was “inactive”.

In the case of `Oc1ccc2cc(SSc3ccc4cc(O)ccc4c3)ccc2c1`, the AC50 [5] is reported as 31.9 µM (active).

For `CC=Cc1ccc(OC)c(OC)c1`, the outcome [6] was “inactive”.

With `CCCCC(CC)COC(C)=O` (centres undefined) the outcome [6] was “inactive”, the outcome [2] was “inactive” and the outcome [4] was “inactive”.

With `COCCc1ccc(OCC(O)CNC(C)C)cc1` (centres undefined) the AC50 [6] was 5.04 µM (active).

In the case of `CCc1cc(C(C)(C)C)c(O)c(C(C)(C)C)c1`, the outcome [5] is reported as “inactive”.

With `CS(=O)(=O)c1ccc(C2=C(c3ccccc3)C(=O)OC2)cc1` the outcome [6] was “inactive” and the outcome [7] was “inactive”.

In the case of `C=CC(=O)OCCCC`, the outcome [1] is reported as “inactive”, the outcome [2] is reported as “inactive” and the outcome [4] is reported as “inactive”.

With `C=C(C)[C@H]1CC=C(C)C(=O)C1` the AC50 [1] was 25 µM (active) and the outcome [5] was “inactive”.

For `O=C1OC[C@H](Cc2cccc(O)c2)[C@H]1Cc1cccc(O)c1`, the AC50 [1] was 8.4 µM (active) and 3.26 µM (active), the AC50 [2] was 5.43 µM (active) and the AC50 [5] was 4.16 µM (active).

With `CCCCCCCCCCCC(=O)OCC(O)CO` (centres undefined) the outcome [8] was “inactive”, the outcome [9] was “inactive” and the outcome [10] was “inactive”. For the same compound, the outcome [11] was “inactive”, the outcome [12] was “inactive” and the outcome [13] was “inactive”. The outcome [4] was “inactive”.

For `O=CCc1ccccc1`, the outcome [5] was “inactive”.

For `Cc1[nH]c(=O)c(C#N)cc1-c1ccncc1`, the outcome [8] was “inactive”.

For `C[C@@H]1CCN(C(=O)[C@H](CCCN=C(N)N)NS(=O)(=O)c2cccc3c2NC[C@H](C)C3)[C@@H](C(=O)O)C1`, the AC50 [6] was 0.894 µM (active).

In the case of `CCOc1ccc(N=Nc2ccc(C=Cc3ccc(N=Nc4ccc(OCC)cc4)cc3S(=O)(=O)O)c(S(=O)(=O)O)c2)cc1`, the AC50 [1] is reported as 0.00187 µM (active), the AC50 [2] is reported as 5.82 µM (active) and the AC50 [5] is reported as 17.7 µM (active). The AC50 [14] was 12.9 µM (active) and the AC50 [15] was 9.11 µM (active).

For `CCCCN(CCCC)C(=O)N(CCCC)CCCC`, the AC50 [1] was 20.6 µM (active) and the AC50 [2] was 10.4 µM (active).

With `Cc1ccc(S(=O)(=O)Oc2ccc(N=Nc3ccc(-c4ccc(N=Nc5c(O)ccc6cc(S(=O)(=O)O)cc(S(=O)(=O)O)c56)c(C)c4)cc3C)cc2)cc1` the AC50 [1] was 0.0489 µM (active), the AC50 [2] was 0.118 µM (active) and the AC50 [5] was 5.44 µM (active). For the same compound, the outcome [16] was “inactive”, the outcome [17] was “inactive” and the outcome [4] was “inactive”. The outcome [14] was “inactive” and the outcome [15] was “inactive”.

In the case of `COc1ccc(CCN2CCC(Nc3nc4ccccc4n3Cc3ccc(F)cc3)CC2)cc1`, the AC50 [6] is reported as 0.115 µM (active), the outcome [1] is reported as “inactive” and the AC50 [3] is reported as 2.18 µM (active). For the same compound, the outcome [7] was “inactive”.

With `Cc1cc(=O)oc2cc(N(C)C)ccc12` the AC50 [1] was 6.09 µM (active), the AC50 [2] was 25 µM (active) and the AC50 [5] was 6.8 µM (active). For the same compound, the AC50 [18] was 14.6 µM (active).
